Results filed as inconclusive are left out. The source made the active and inactive calls. Rule for the calls: active = hit-call score of the fitted dose curve at least 0.9, where 1 is the maximum; inconclusive = response in the unintended direction; inactive = score below 0.9.

A short description of experiment [1]: ACEA_AR_antagonist_AUC_viability: ACEA Biosciences xCELLigence Real-Time Cell Analysis on Androgen Receptor Antagonism for Viability (AID 2283776).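 Note: 22Rv1 human prostate cancer cells growing on impedance electrode plates; area under impedance growth curve at 80 h after dosing as viability; hits lower the growth signal relative to DMSO meaning cytotoxicity.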 The gist of the method:
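Impedance read-out (RT-CES): area under growth curve at 80 h post-dose, loss of signal scored vs DMSO baseline. 22Rv1 cells; 8-pt 1:4 series, top 100 uM final, ≤0.5% DMSO; biological duplicate.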

Experiment [2] can be described thus: ACEA_ER_AUC_viability: ACEA Biosciences xCELLigence Real-Time Cell Analysis on Estrogen Receptor Agonism for Viability (AID 2283782).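 Note: hit means loss of impedance signal meaning reduced cell growth or viability.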 The gist of the method:
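Continuous-exposure impedance cell analysis uses T-47D cells in charcoal-stripped serum, eight 1:4 dilutions topping at 100 uM final, biological duplicate. Area under the growth curve at 80 h is fitted against DMSO baseline.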

The target of a further experiment is AR (gene 367) (UniProt P10275). The experiment can be described thus: ACEA_AR_agonist_80hr: ACEA Biosciences xCELLigence Real-Time Cell Analysis on Androgen Receptor Agonism for Proliferation (AID 2283783).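 Note: hits increase impedance growth signal above DMSO baseline.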 The gist of the method: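 Real-time cell-growth kinetics were recorded by electrode impedance in 22Rv1 cells exposed to test chemicals up to 100 uM final; the 80 h timepoint served as the readout, fitted upward relative to DMSO controls, in biological duplicate.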

The subject of experiment [3] is frog Estrogen Receptor (ESR1), gene 398734. The experiment can be described thus: ATG_frER1_XSP1: Attagene TRANS-FACTORIAL Multi-Species (XSP1) HepG2 Assay for frog Estrogen Receptor (ESR1) (AID 2283777). The gist of the method: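 After transient transfection and 24 h compound treatment, total RNA from HepG2 cells was reverse-transcribed, amplified, FAM-labeled and resolved by capillary electrophoresis. Signal increases were fitted against DMSO controls.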

The subject of experiment [4] is zebrafish Estrogen Receptor (ESR2A), gene 317734. The experiment can be described thus: ATG_zfER2a_XSP1: Attagene TRANS-FACTORIAL Multi-Species (XSP1) HepG2 Assay for zebrafish Estrogen Receptor (ESR2A) (AID 2283778). The gist of the method: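 Gain-of-signal reporter transcription readout from GAL4-UAS units in transiently transfected HepG2 cells, 24 h exposure, 3 nM 6-alpha-fluorotestosterone co-present. Detection by RT-PCR with capillary electrophoresis fluorescence.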

Experiment [5] deals with chicken Estrogen Receptor (ESR1), ESR1 (gene 396099) (UniProt P06212). As to the kind of experiment: ATG_chERa_XSP1: Attagene TRANS-FACTORIAL Multi-Species (XSP1) HepG2 Assay for chicken Estrogen Receptor (ESR1) (AID 2283779). The gist of the method: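 Gain-of-signal reporter transcription, relative to DMSO, was scored in transiently transfected HepG2 cells after a 24 h dose. Fluorescence intensity of amplified, digested reporter cDNA fragments served as the endpoint.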

Experiment [6] concerns the target Estrogen receptor (Homo sapiens) (UniProt P03372). As to the kind of experiment: ATG_hERa_XSP1: Attagene TRANS-FACTORIAL Multi-Species (XSP1) HepG2 Assay for human Estrogen Receptor (ESR1) (AID 2283780). The gist of the method: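 Reporter transcripts from multiplexed GAL4-UAS units driven by NR-Gal4 chimeras in transiently transfected HepG2 were measured by RT-PCR with capillary electrophoresis 24 h post-dose, with 3 nM 6-alpha-fluorotestosterone present; gain-of-signal relative to DMSO.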

Experiment [7] concerns turtle Estrogen Receptor (ESR1), gene 101933533. As to the kind of experiment: ATG_trERa_XSP1: Attagene TRANS-FACTORIAL Multi-Species (XSP1) HepG2 Assay for turtle Estrogen Receptor (ESR1) (AID 2283781). As to the method:
ATG_XSP1_multi-species_TRANS is a cell-based, multiplexed assay created by modifying the existing Attagene TRANS-FACTORIAL system to include a panel of nuclear receptors from some or all the following species: human (Homo sapiens), mouse (Mus musculus), frog (Xenopus laevis), zebrafish (Danio rerio), chicken (Gallus gallus), and turtle (Chrysemys picta). The ECOTOX-FACTORIAL format uses HepG2, a human liver cell line, with measurements taken at 24 hours after chemical dosing in a 24-well plate. Xsp1 included 3 nM 6-alpha-fluorotestosterone to partially stimulate the androgen receptor.ATG_trERa_XSP1 is one of 29 assay components measured or calculated from the ATG_XSP1_multi-species_TRANS assay. It is designed to make measurements of mRNA induction, a form of inducible reporter, as detected with fluorescence intensity signals by Reverse transcription polymerase chain reaction (RT-PCR) and Capillary electrophoresis technology.The assay endpoint ATG_trERa_XSP1 was analyzed in the positive analysis fitting direction relative to DMSO as the negative control and baseline of activity. […] Furthermore, this assay endpoint can be referred to as a primary readout, because this assay has produced multiple assay endpoints where this one serves a reporter gene function. […]

Experiment [8] concerns turtle Androgen Receptor (AR), gene 101947425. As to the kind of experiment: ATG_trAR_XSP1: Attagene TRANS-FACTORIAL Multi-Species (XSP1) HepG2 Assay for turtle Androgen Receptor (AR) (AID 2283786). The gist of the method: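 Partial androgen stimulation is provided by 3 nM 6-alpha-fluorotestosterone in a multi-species trans-factorial panel expressing a turtle AR–GAL4 fusion in HepG2. After 24 h, reporter mRNA is measured by RT-PCR and capillary electrophoresis and fitted upward against DMSO.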

The nature of experiment [9]: STM_H9_NormalizedViability: Cytotoxicity Assessment at 120 hours in the Stemina devTOX quickPredict H9 human embryonic stem cell (hESC)-based Assay (AID 2283784). The gist of the method: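 Viability of the cell layer was taken from live-cell protease cleavage of a fluorogenic substrate after compound exposure of undifferentiated H9 stem cells, with replenishment each 24h. Fluorescence was normalized to vehicle (0.1% DMSO).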

Chain of AR (gene 367) (P10275 whole entry, looked up): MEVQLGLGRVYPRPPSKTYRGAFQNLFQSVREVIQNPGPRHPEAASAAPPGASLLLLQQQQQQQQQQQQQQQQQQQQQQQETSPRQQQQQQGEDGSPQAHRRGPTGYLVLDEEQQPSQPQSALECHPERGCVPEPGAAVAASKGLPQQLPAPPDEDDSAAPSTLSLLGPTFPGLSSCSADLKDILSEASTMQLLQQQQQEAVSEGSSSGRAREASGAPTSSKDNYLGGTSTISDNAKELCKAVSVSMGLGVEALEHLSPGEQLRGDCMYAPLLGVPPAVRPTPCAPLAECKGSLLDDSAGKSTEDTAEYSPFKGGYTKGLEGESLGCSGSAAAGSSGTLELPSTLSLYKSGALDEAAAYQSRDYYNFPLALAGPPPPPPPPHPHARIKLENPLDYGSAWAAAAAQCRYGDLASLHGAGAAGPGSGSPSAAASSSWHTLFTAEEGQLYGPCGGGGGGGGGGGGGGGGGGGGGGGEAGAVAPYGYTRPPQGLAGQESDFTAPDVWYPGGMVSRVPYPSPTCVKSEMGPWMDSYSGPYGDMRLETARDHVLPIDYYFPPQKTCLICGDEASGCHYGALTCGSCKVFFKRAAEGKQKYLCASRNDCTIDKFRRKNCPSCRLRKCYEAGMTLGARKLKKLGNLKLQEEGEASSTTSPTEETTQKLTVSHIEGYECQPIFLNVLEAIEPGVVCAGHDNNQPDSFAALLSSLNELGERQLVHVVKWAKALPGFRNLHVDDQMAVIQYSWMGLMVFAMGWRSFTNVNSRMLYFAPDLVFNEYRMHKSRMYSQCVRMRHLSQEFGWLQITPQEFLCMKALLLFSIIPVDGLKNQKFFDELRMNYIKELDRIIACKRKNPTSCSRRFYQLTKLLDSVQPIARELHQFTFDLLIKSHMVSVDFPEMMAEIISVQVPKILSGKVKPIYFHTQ
Chain of chicken Estrogen Receptor (ESR1), ESR1 (gene 396099) (P06212 whole entry, looked up, the tested form may be a part): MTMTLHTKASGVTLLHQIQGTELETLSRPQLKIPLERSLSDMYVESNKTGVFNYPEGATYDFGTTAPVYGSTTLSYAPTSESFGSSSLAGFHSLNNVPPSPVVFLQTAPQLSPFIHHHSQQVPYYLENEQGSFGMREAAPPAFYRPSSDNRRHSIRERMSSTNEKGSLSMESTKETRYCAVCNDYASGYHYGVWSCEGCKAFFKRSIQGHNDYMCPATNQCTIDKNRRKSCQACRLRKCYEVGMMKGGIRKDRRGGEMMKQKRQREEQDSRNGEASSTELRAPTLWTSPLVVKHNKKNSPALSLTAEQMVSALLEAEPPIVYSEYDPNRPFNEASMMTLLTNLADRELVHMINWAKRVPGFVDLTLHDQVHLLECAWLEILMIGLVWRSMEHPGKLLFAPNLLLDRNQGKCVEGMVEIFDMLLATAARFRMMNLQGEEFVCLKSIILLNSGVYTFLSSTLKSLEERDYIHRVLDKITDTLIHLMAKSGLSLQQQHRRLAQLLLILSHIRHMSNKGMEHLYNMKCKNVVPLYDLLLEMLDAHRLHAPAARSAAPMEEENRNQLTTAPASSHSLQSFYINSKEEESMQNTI
Chain of Estrogen receptor (Homo sapiens) (P03372 whole entry, looked up, the tested form may be a part): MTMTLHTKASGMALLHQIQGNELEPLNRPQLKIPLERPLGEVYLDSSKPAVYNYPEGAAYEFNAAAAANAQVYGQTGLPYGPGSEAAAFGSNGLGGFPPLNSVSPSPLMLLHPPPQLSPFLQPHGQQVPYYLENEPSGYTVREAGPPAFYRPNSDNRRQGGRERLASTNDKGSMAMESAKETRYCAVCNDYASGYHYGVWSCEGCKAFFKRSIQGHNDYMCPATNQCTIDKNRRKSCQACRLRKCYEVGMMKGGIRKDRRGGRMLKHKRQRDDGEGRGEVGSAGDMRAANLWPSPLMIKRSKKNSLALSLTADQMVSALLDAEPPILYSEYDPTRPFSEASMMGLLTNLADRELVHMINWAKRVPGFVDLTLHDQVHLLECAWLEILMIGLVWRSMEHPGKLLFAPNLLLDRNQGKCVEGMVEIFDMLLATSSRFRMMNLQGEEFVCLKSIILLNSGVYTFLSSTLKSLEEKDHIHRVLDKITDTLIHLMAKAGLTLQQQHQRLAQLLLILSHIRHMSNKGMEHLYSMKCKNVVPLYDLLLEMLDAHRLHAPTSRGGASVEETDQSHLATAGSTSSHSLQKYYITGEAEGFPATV

For the compound `CCCCCCCCCCCCCOP(=O)(O)O`, the compound was classed as inactive in experiment [1]. Besides, the AC50 in experiment [2] is 48.7 µM (active). As for `OC1CCCC1`, the AC50 in experiment [1] was 0.475 µM (active). Besides, the compound was classed as inactive in experiment [2]. As to `CCN(CCC#N)c1ccc(N=Nc2c(Cl)cc([N+](=O)[O-])cc2Cl)cc1`, the AC50 in [1] was 3.41 µM (active). In [2], the call was inactive. For the compound `CCCCCCCCCCc1ccccc1`, the AC50 in experiment [2] was 26.2 µM (active). For the compound `CCCCCCCC(C)=O`, the result in experiment [2] was inactive. Consider `CC(C)c1ccc2cc(C(C)C)ccc2c1`, for which the call (in experiment [1]; in the experiment with AR (gene 367)) was inactive. Take `CCCCC/C=C\CCC=O`: the compound was called inactive (in [1]; in [2]; with AR (gene 367)). Turning to `O=C1CCCN1CCO`, the compound was classed as inactive in experiment [2]. For the compound `CC(=O)OC(C)C`, the result in [1] and in experiment [2] was inactive.

As to `COc1cc(C)ccc1C(C)C`, the call in experiment [2] was inactive.

On to `CC(=O)c1ccc2c(c1)CCCC2`, for which, in experiment [2], the AC50 is 31.7 µM (active). For `O=C(c1ccc(O)cc1)c1ccc(O)cc1O`, the half-maximal activity concentration (AC50) in experiment [3] is 0.664 µM (active); in experiment [4], 0.426 µM (active); in experiment [5], 1.28 µM (active); in experiment [6] it was 1.27 µM (active); in [7], 0.879 µM (active); in experiment [8], 2.69 µM (active). As for `CC(CC=O)c1ccccc1` (centres undefined), the AC50 in experiment [2] is 50 µM (active). Turning to `CCCc1ccc(OC)cc1`, the compound was called inactive (in [1]; in [2]; in the experiment with AR (gene 367)). As to `Cn1c(=O)[nH]c2ncn(C)c2c1=O`, in [2], the result was inactive.

As for `C=CC(C)(CCC=C(C)C)OC(=O)CC(C)C` (centres undefined), the result in experiment [2] was inactive.

`CCCCCCC1(C)CCC(=O)O1` (centres undefined): the compound was classed as inactive in experiment [1] and in [2]. In the case of `c1c[nH]cn1`, the outcome in experiment [1] and in [2] was inactive. With `CCCCCCC(O)CO` (centres undefined), in experiment [2], the AC50 was 40 µM (active).

Turning to `CCCCCCCCCCCCCCCC[N+](C)(C)CC`, the concentration at half-maximal activity (AC50) in experiment [2] is 12.3 µM (active). Same read-out and setting: with `C=CC(=O)OCCOC(=O)C=C` the figure was 32.3 µM (active).

For the compound `O=C1CCCC(=O)O1`, the outcome in experiment [2] was inactive. Consider `CO[Si](OC)(OC)c1ccccc1`, for which, in experiment [2], the outcome was inactive. Same read-out and setting: with `COCCOCCOCCOCCOC` the entry was “inactive”.

Regarding `Oc1ccc(Cl)cc1Cc1cc(Cl)ccc1O`, the values for the AC50 in experiment [1] and in experiment [2] were 8.53 µM (active) and 17.7 µM (active), respectively. In addition, the compound was called inactive with AR (gene 367). Take `CCOC(=O)Cc1cccc2ccccc12`: in experiment [2], the AC50 is 50 µM (active).

Regarding `C1=CCCC1`, the compound was classed as inactive in experiment [2]. Still for that read-out and setting: with `CC(=O)OC1C2(C)CCC(C2)C1(C)C` (centres undefined) the entry was “inactive”.

As for `CC(C)=CCC[C@H](C)CCO`, the call in [1] and in experiment [2] was inactive. For `CCCCC/C=C\C/C=C\CCCCCCCC(=O)OC`, the compound was classed as inactive in [1]. In experiment [2], the AC50 was 65.3 µM (active). The like results for `CCCCCCCC/C=C\CCCCCCCC(=O)O` were, in that order, “inactive” and 50 µM (active). As for `O=C(OCC1CCC2OC2C1)C1CCC2OC2C1` (centres undefined), in [2], the compound was called inactive. Turning to `CCCCCCCC/C=C\CCCCCCCC(=O)OCCO`, the AC50 in experiment [2] was 4.96 µM (active).

As to `C=COCCCC`, the result in experiment [2] was inactive. With `CN(C)c1ccc(C(=N)c2ccc(N(C)C)cc2)cc1`, the concentration at half-maximal activity (AC50) in [1] is 3.19 µM (active); in experiment [2], 32.3 µM (active).

With `O=C1CCC(=O)N1Cl`, the compound was classed as inactive in experiment [2]. Same read-out and setting: the result for `O=[N+]([O-])c1ccc(CO)cc1` reads “inactive”.

For `CCc1c(C(=O)O)c(=O)cnn1-c1ccc(Cl)cc1`, in experiment [2], the AC50 is 31.4 µM (active).

Consider `CC(CC=O)CCCC(C)(C)O` (centres undefined), for which, in the experiment with AR (gene 367), the compound was classed as inactive. On the same count and under the same terms, with `CC(C)c1ccc2c(C(C)C)cc(C(C)C)c(S(=O)(=O)O)c2c1` the entry was “inactive”. Regarding `Nc1ccc(N)c(Cl)c1`, the AC50 in experiment [9] is 18.7 µM (active). Still for that read-out and setting: the result for `CN(C)c1ccc(N=Nc2ccccc2C(=O)O)cc1` reads 68.1 µM (active).

(Values after PubChem BioAssay (EPA / NIEHS).)
